Measurements taken from PubChem BioAssay (NCATS).
Inconclusive results are not listed. Where a call stands in place of a potency, no number is given. Calls of active or inactive are those of the source. The call rests on the fitted dose curve; in most records, active means well fitted curve in the direction sought with a large enough effect; inconclusive means small, poorly fitted or top-dose-only effect, or another doubt; inactive means no such curve, though single readings can be large; an effect the other way counts as inactive or inconclusive. Peptide text beside a SMILES is read from it.

What follows are molecules tested against Cytochrome P450 3A4 (Homo sapiens) (UniProt P08684) (assay: qHTS Assay for Inhibitors and Substrates of Cytochrome P450 3A4 (AID 884; further: nearly all actives have a fitted effect of over 50% in size; further: potency means the concentration at half of the fitted maximal effect)). Conditions: recombinant CYP3A4, Luciferin-PPXE luminescence; series mostly up to 57.1 µM.
Summary of the method: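 20 nM human CYP3A4 with 25 uM Luciferin-PPXE (at KM) in 200 mM KPO4, preincubated 10 min with compound; NADPH regeneration started a 60 min RT reaction. Luciferin detected by luminescence, normalized to 57 uM ketoconazole as full inhibition.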

Cytochrome P450 3A4 (Homo sapiens), sequence (P08684 whole entry, looked up): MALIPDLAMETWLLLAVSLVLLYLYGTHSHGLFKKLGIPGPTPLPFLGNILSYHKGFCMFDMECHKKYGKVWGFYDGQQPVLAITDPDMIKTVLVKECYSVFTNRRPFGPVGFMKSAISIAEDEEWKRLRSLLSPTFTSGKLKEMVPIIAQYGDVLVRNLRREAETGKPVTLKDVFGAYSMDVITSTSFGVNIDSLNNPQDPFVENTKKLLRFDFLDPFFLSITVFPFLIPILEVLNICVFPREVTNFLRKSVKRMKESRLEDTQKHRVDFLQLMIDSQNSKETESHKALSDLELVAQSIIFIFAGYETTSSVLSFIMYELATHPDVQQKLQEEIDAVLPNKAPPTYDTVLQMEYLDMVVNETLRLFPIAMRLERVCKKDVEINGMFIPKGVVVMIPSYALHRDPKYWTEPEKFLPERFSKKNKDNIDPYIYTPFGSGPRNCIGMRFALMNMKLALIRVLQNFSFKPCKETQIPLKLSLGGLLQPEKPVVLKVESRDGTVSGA

Row | SMILES | Potency
1 | CN(C)CCCOC1C(C(O)CO)OC2OC(C)(C)O[C@@H]21 (stereo not given in full) | inactive
2 | CCC(C)C(=O)OC1CCC=C2C=CC(C)C(CCC3CC(O)CC(=O)O3)[C@@H]21 (stereo not given in full) | 20 µM (active)
3 | NC(C(=O)O)[C@@H]1CC(Cl)=NO1 (stereo not given in full) | inactive
4 | CN1CC(=O)N=C1N | inactive
5 | OCC1OC([S-])[C@H](O)C(O)C1O.[Au+] (stereo not given in full) | inactive
6 | CC(C)C1CCC(C(=O)NC(Cc2ccccc2)C(=O)O)CC1 (stereo not given) | inactive
7 | C[C@]12CCC(=O)C=C1CCC1C2C(=O)C[C@]2(C)C1CC[C@]2(O)C(=O)CO (stereo not given in full) | inactive
8 | OCC1O[C@H](OC2C(CO)O[C@@](O)(CO)C2O)C(O)C(O)C1O (stereo not given in full) | inactive
9 | CC1(C)OC2CO[C@]3(COS(N)(=O)=O)OC(C)(C)OC3C2O1 (stereo not given in full) | inactive
10 | CC1=C(CCC(=O)O)c2cc3nc(cc4[nH]c(cc5[nH]c(cc1n2)c(C)c5C(C)O)c(C)c4C(C)O)C(C)=C3CCC(=O)O (stereo not given) | inactive
11 | COC(=O)C(Cc1ccccc1)NC(=O)C(N)CC(=O)O (stereo not drawn) (H-Asp-Phe-OMe; configuration not given here) | inactive
12 | CC1(C)S[C@H]2C(NC(=O)[C@@H](N)c3ccc(O)cc3)C(=O)N2[C@@H]1C(=O)O (stereo not given in full) | inactive
13 | COc1ccc2cc(C(C)CO)ccc2c1 (stereo not given) | inactive
14 | CC1CCC(C(C)C)C(=O)C1 (stereo not given) | inactive
15 | CNC1CC(N)[C@H](O)[C@@H](O[C@@H]2OC(CO)C3OC4(OC(C(N)CO)C(O)C(O)C4O)O[C@@H]3[C@H]2O)C1O (stereo not given in full) | inactive
16 | CCCC(=O)O[C@]1(C(=O)CO)CCC2[C@@H]3CCC4=CC(=O)CC[C@]4(C)C3C(O)C[C@]21C (stereo not given in full) | inactive
17 | CC(=O)N[C@@H]1C(O)OC(CO)C(O)C1O (stereo not given in full) | inactive
18 | O=C1OC(CO)C(O)C(O)C1O (stereo not given) | inactive
19 | CNC1C(OC2C(O[C@@H]3C(O)C(O)[C@@H](N=C(N)N)C(O)C3N=C(N)N)OC(C)[C@@]2(O)CO)OC(CO)C(O)C1O (stereo not given in full) | inactive
20 | COc1cc(C2c3cc4c(cc3C(O[C@@H]3OC5COC(c6cccs6)OC5C(O)C3O)C3COC(=O)C23)OCO4)cc(OC)c1O (stereo not given in full) | 6.31 µM (active)
21 | Nc1nc2ncc(CNc3ccc(C(=O)NC(CCC(=O)O)C(=O)O)cc3)nc2c(=O)[nH]1 (stereo not given) | inactive

What follows are molecules tested against Cytochrome P450 3A4 (Homo sapiens) (UniProt P08684) (assay: qHTS Assay for Activators of Cytochrome P450 3A4 (AID 885; further: nearly all actives have a fitted effect of over 65% in size)). Conditions: recombinant CYP3A4, Luciferin-PPXE luminescence, 60 min; series mostly up to 57.1 µM.
Summary of the method: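 Human CYP3A4 (20 nM) with Luciferin-PPXE at 25 uM (its KM) in 200 mM KPO4; 10 min compound preincubation, then NADPH regeneration and 60 min reaction at RT. Luciferin read by luminescence; normalized to 57 uM ketoconazole full inhibition.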

Row | SMILES | Potency
22 | CCC(C)C(=O)OC1CCC=C2C=CC(C)C(CCC3CC(O)CC(=O)O3)[C@@H]21 (stereo not given in full) | inactive
23 | CCOC(=O)C1=CC(OC(CC)CC)C(NC(C)=O)C(N)C1 (stereo not given) | inactive
24 | COC1C=CO[C@@]2(C)Oc3c(C)c(O)c4c(O)c(c5c(nc6cc(C)ccn65)c4c3C2=O)NC(=O)/C(C)=C\C=CC(C)C(O)[C@@H](C)C(O)C(C)[C@@H](OC(C)=O)C1C (stereo not given in full) | inactive
25 | C[C@]12C=CC(=O)C=C1CCC1C2C(O)C[C@]2(C)C1CC[C@]2(O)C(=O)CO (stereo not given in full) | inactive
26 | Cc1cc(O)c(C=O)c2c1C(=O)Oc1c(C)c(O)c3c(c1O2)C(O)OC3=O (stereo not given) | inactive
27 | COc1c(O)cc(O)cc1O | inactive
28 | CC[C@H](C(=O)[C@H](C)[C@H](O)[C@H](C)CCc1ccc(C)c(O)c1C(=O)O)[C@H]1O[C@](CC)([C@@H]2CC[C@@](O)(CC)[C@H](C)O2)C[C@H]1C | inactive
29 | C/C1=C2N=C(/C=C3N=C(/C(C)=C4\[N-]C(C)(C5N=C1C(C)(CCC(=O)NCC(C)OP(=O)([O-])O[C@H]1C(O)C(n6cnc7cc(C)c(C)cc76)O[C@@H]1CO)C5CC(N)=O)C(C)(CC(N)=O)C4CCC(N)=O)C(C)(CC(N)=O)C\3CCC(N)=O)C(C)(C)C/2CCC(N)=O.[CH2-]C1OC(n2cnc3c(N)ncnc32)C(O)C1O.[Co] (stereo not given in full) | inactive
30 | COc1cc(C2c3cc4c(cc3C(O[C@@H]3OC5COC(c6cccs6)OC5C(O)C3O)C3COC(=O)C23)OCO4)cc(OC)c1O (stereo not given in full) | inactive
